aSyn UTR act: Activators via SNCA 5'UTR binding, MLPCN; 300,000 compounds, 7.1% hits; activity score, % (tested at 7.5 µM), hits read low; alpha-synuclein 5'UTR reporter, activators screen; in the data active means activity score below about -60%
An asterisk follows results filed as active. These entries were drawn from the full list.

SMILES | aSyn UTR act
CCSc1ccc(/C(N)=N/OC(=O)c2cccs2)cn1 | -120*
Fc1ccc(CSc2nnc(-c3cccs3)o2)cc1 | -88*
C=CCc1c(C)[nH]c2ccc(C)cc2c1=O | -86*
Cc1ccc(NC(=O)c2sc3nc(C)cc(C)c3c2N)cc1 | -75*
O=C(COc1ccc2c3c(c(=O)oc2c1)CCC3)N1CCCCC1 | -82*
CCCc1ccc(C(=O)NNc2ccccc2F)cc1 | -110*
COC(=O)c1ccc(N2CCN(c3ccccc3)CC2)c(N)c1 | -134*
C/C(CC(=O)Nc1ccccn1)=N\NC(=O)c1ccc2ccccc2c1 | -64*
COc1ccc(-c2noc(-c3ccc(Cl)cc3[N+](=O)[O-])n2)cc1OC | -118*
O=C(NC1CCCCCC1)c1c(O)c2ccccc2[nH]c1=O | -132*
Cc1cccc(C(=O)NNC(=O)c2ccc(Cl)cc2)c1O | -141*
O=C(O)c1cnn(-c2nc(-c3ccc(Cl)cc3)cs2)c1C(F)(F)F | -92*
COc1ccc2nc(NC(=S)NC(=O)c3ccco3)sc2c1 | -133*
Cc1cc(C(=O)Nc2cccc(C(=O)O)c2)oc1C | 87
CCc1ccccc1NC(=O)CN(C)C(=O)Cn1ncc(Cl)c(Cl)c1=O | -63*
Cc1cc(C(=O)Nc2cccc(C(=O)O)c2)c(C)o1 | -92*
CCn1nnnc1SCC(=O)Nc1nc2ccccc2s1 | -86*
Cc1cc(C)n(-c2nc(NCCN(C)C)c3c4c(sc3n2)CCCC4)n1 | 116
CC(C)N1CCc2c(sc(NC(=O)c3ccc4ccccc4c3)c2C(N)=O)C1 | -97*
O=C(Nc1ccccc1Br)c1ccc(N2CCCC2=O)cc1 | -124*
CC(C)c1ccc(/C=C/C(=O)N2CCOCC2)cc1 | -156*
COc1ccc(C(=O)/C=C/c2ccccc2F)c(OC(=O)c2ccc([N+](=O)[O-])cc2)c1 | -228*
O=C(NC1CCCc2ccccc21)c1n[nH]c(=O)c2ccccc12 (stereo not given) | 88
COc1ccnc(CSC(N)=Nc2ccc(F)cc2)c1 | -111*
O=c1[nH]c2ccccc2c2nc3ccccn3c12 | -113*
SMILES | aSyn UTR act
Cc1ccc2[nH]cc(/C=C/c3cc[n+](C)cc3)c2c1 | 65
CC(=O)c1sc2nc(-c3ccco3)ccc2c1N | -81*
CC(C)c1ccc(/C=C2\CC/C(=C\C=N\N(C)C)C2=O)cc1 | -73*
O=C(Nc1ccc2oc(-c3cccc(F)c3)nc2c1)c1ccccc1F | -120*
O=C(NN=C1CCCC1)c1n[nH]c2c1CCCC2 | -73*
Cn1c(CN2CCCC2)nc2cc(NC(=O)c3ccc(Cl)cc3)ccc21 | -63*
COc1ccc2sc3ccccc3c(=O)c2c1 | -170*
Cc1cc(C(=O)CS(=O)(=O)c2ccccc2)cc(C)c1O | -85*
CCOC(=O)C(C)Oc1cccc2c(=O)n(CC(=O)NCc3ccc4c(c3)OCO4)ccc12 (stereo not given) | 65
Cc1ccc(NC(=O)NCc2c(C)nn(C)c2C)cc1Cl | -157*
CCn1c(O)c(/C=C2\C=Nc3ccccc32)sc1=O | -245*
O=C(Nc1cccc(-c2cn3c(n2)SCC3)c1)c1ccc2ccccc2n1 | -141*
CCc1ccc(/C=C2/C(=O)N(C)C(=S)N2CC(=O)OC)s1 | -81*
O=C(Nc1ccc(Cl)cc1)c1sccc1-n1cccc1 | -66*
C/C(=N\Nc1ccc(C(=O)O)cc1)c1ccc2c(c1)Nc1ccccc1S2 | -110*
Cc1ccc(C(=O)c2cc([N+](=O)[O-])ccc2N2CCOCC2)cc1 | 92
COc1ccc(-n2cnc3cc(N)ccc32)cc1 | -75*
C/C(=N/N1CCN(c2ccccc2)CC1)c1cccc([N+](=O)[O-])c1 | -70*
O=C1/C(=C/c2ccco2)CCC1C1CCCC1 (stereo not given) | -66*
Cc1ccccc1/C=C1\CCCc2ccccc2C1=O | -241*
Cc1ccc(NC(=O)c2cnc3ccccc3n2)cc1C | -96*
Cc1ccsc1/C=N/NC(=O)c1ccccn1 | -151*
Cc1ccnc(NC(=O)c2ccc(S(=O)(=O)N3CCCCCC3)cc2)c1 | -119*
CCC1CCc2c(sc(NC(=O)c3ccoc3C)c2C(N)=O)C1 (stereo not given) | -89*
Oc1ccc(N=Cc2ccc(OCc3ccccc3)cc2)cc1 | -92*
SMILES | aSyn UTR act
Cc1ccn2cc(-c3cccc(NS(C)(=O)=O)c3)nc2c1 | -150*
COC(=O)CSc1nc2cc(OC)ccc2cc1C#N | -133*
CN1CCN(c2ccc(-c3cccc(NC(=O)COc4ccc(Cl)cc4)c3)nn2)CC1 | -131*
NC(=O)Nc1ccc2c(c1)OCCO2 | -113*
O=C(NCCC1CCCCN1S(=O)(=O)c1ccc(Cl)cc1)C(=O)NCc1ccncc1 (stereo not given) | 62
CCC(=O)c1ccc(OCc2ccc(C(=O)OC)cc2)c(OC)c1 | -75*
CC/C(C)=N/Nc1nc(-c2cc3cccc(OC)c3oc2=O)cs1 | -108*
CC(=O)c1ccc(NC(=O)N2CCc3ccccc3C2)cc1 | -87*
Cc1ccc(-c2cc(-c3ccc(F)cc3)n[nH]2)c(O)c1 | -86*
O=C(c1cccs1)N(C(=O)c1cccs1)c1ccc(Br)cn1 | -144*
CCc1ccn2cc(-c3cc(-c4ccccc4)no3)nc2c1 | 94
COC(=O)c1sccc1-c1ccc(/C=N/OC(=O)c2ccccc2)o1 | -69*
Cc1cccc(-n2nc3c(c2NC(=O)C2CC2)CS(=O)(=O)C3)c1C | -85*
COc1ccc(/C=N/NC(=S)Nc2ccccc2[N+](=O)[O-])cc1O | -131*
Cc1ccc(NC(=S)Nc2ccc(OC(F)F)c(Cl)c2)cc1F | -105*
O=C(/C=C1\NCC2c3ccccc3CCN2C1=O)c1ccccc1 (stereo not given) | -156*
Cc1ccc(CSc2nnc(-c3ccco3)o2)cc1 | -154*
C=CCn1c(SCc2cc(C(C)=O)ccc2OCC)nc2ccccc2c1=O | 104
C/C(=N\NC(=O)CSCc1ccccc1Cl)c1cc(O)ccc1O | 62
COc1ccc(-c2cc(C(=O)NCC(c3ccccc3)N(C)C)c3ccccc3n2)cc1OC (stereo not given) | -68*
O=C(Cn1cnc2ccccc2c1=O)Nc1ccc2c(c1)OCCO2 | -110*
COc1ccc(NC(=O)c2ccc(OC(F)F)cc2)cc1Cl | -167*
CCOc1ccc(/C=C/C(=O)CCC(=O)O)cc1 | -79*
Cc1ccc(-c2[nH]n3c(=O)c4c(nc3c2C)CCCC4)cc1 | -75*
O=C(Nc1ccccn1)c1ccc(S(=O)(=O)N2CCCCCC2)cc1 | -87*
SMILES | aSyn UTR act
CCc1nc(NC(C)(C)C)c2cnn(-c3ccccc3)c2n1 | -129*
COc1cccc(C(=O)NNC(=S)NC2CCCCC2)c1 | -64*
CCOC(=O)c1c(CSc2ccc(CC)cc2)oc2ccc(O)c(CN(C)C)c12 | 66
COc1ccc2nc3ccccc3nc2c1 | -123*
CC(C)(C)c1cc(-n2ccnc2)n2ncc(-c3ccc(Cl)cc3)c2n1 | -67*
O=C(COc1ccc2c(c1)CCC2)N1CCc2ccccc21 | -123*
CC1=NN(c2nc(-c3ccc(C)cc3)cs2)C(=O)C1N=Nc1ccc(C(N)=O)cc1 (stereo not given) | 86
CCn1nnc(NC(=O)c2sc3ccccc3c2Cl)n1 | -82*
CC(=O)Oc1ccccc1C(=O)Nc1ccccc1 | -93*
O=C(Nc1ccc2oc(-c3ccncc3)nc2c1)c1cccs1 | -114*
Cn1c(C(C#N)C(=O)c2ccco2)nc2ccccc21 (stereo not given) | -125*

From PubChem
